# Assay outcomes (PubChem BioAssay)
# DRD3 agonist = D3 dopamine receptor (human) agonism. max activation, %. P35462. hit rate 0.58% among 410,000. AID 652048. D3R DiscoveRx beta-arrestin cells, luminescence, 90 min; in the data active = max activation above about 30%; note: 0% is about no effect
# Target sequence (P35462 whole entry, looked up): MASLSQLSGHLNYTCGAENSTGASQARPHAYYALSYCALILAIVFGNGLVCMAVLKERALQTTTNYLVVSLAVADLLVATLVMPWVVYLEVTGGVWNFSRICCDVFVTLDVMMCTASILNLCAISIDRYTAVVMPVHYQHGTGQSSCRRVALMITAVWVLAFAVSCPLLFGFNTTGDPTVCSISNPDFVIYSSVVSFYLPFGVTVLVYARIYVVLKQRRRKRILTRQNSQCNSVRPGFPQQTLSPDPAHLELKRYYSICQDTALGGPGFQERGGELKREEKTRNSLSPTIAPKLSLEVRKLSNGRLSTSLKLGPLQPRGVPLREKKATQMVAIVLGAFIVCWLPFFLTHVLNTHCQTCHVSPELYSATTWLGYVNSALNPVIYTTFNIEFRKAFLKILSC
#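 Cells at 1500/well, incubated overnight, then treated with pinned compounds (dopamine as control) for 90 min at 37 degrees C. DiscoveRx reagent added for 30 - 60 minutes at room temperature; luminescence read.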
# D3 antag = antagonists of human D3 dopamine receptor. P35462. D3R cells, DiscoveRx beta-arrestin luminescence, antagonist mode; active compounds read low. max response, negative = inhibition, %. hit rate 2.5% among 360,000; in the data active = max response below about -50%; inconclusive = no clear call, values can overlap the other calls; note: % is set by controls: 0 for no effect and ±100 for the full control effect
#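 Cells expressing the human receptor were seeded at 1500 cells/well, incubated overnight at 37 degrees C in 5% CO2, then exposed to library compounds with dopamine controls for 90 minutes at 37 degrees C before luminescent detection.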
# IL-1B inflam inh = inflammasome signaling inhibition, IL-1 beta readout | THP-1 LPS/ATP IL-1B secretion, AlphaLISA, 16 h; active compounds read low | activity change, % at 57.5 µM | hit rate 4.7% among 360,000 | AID 743279; in the data active = activity change below about -50%; inconclusive = mostly about -30% to -49%; note: % is set by controls: 0 for no effect and ±100 for the full control effect
#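 Secreted IL-1B measured by AlphaLISA bead assay after 16 h compound exposure of THP-1 cells; compounds (final up to 57.5 uM) added 1 h before LPS (250 ng/mL) and ATP (1.25 mM) stimulation; lower signal means less secretion.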
# ClpP mod = qHTS Assay for Activators of ClpP. ATP-dependent Clp protease proteolytic subunit (Bacillus subtilis (strain 168)), P80244. purified B. subtilis ClpP, FRET peptide cleavage, 20 min. Potency, µM (highest dose often 57.5 µM), for the others: at the top dose activity change, negative = active. hit rate 1.9% among 340,000. AID 651965, 2013; active = well fitted falling curve with a large enough effect; inconclusive = small, poorly fitted or top-dose-only effect; inactive = no such curve, though single readings can be large or run the other way; note: potency is the fitted concentration of half-maximal effect; the source files actives as falling curves though it sought activators and does not explain the sign; nearly all actives have a fitted effect of over 65% in size
# Target sequence (P80244 whole entry, looked up): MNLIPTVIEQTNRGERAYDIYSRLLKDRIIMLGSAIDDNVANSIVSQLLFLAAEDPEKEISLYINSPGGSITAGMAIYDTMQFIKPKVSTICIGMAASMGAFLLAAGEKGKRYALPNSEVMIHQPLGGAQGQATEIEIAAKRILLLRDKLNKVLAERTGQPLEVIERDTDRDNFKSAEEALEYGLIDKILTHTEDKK
#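 FRET quenching reversal measured ClpP activation: 10 microg/mL B. subtilis ClpP at pH 8 with the FRET-FV decapeptide, read at 430 nm after 320 nm excitation. The 20-min minus 0-min signal was scaled between DMSO/no-enzyme wells and ADEP (5.8 microM final).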
# TDP1 cell CPT = growth inhibition of DT40 Tdp1-/-;hTDP1 cells with camptothecin (screen for TDP1 inhibitors); AID 686979; chicken DT40 Tdp1-/-;hTDP1 cells + 20 nM CPT, ATP luminescence, 48 h; Potency, µM (top dose mostly 46.2 µM), for inactives: at the top dose activity change, negative = growth inhibition, usual class: inhibitors; hit rate 12% among 420,000; note: potency is the fitted concentration of half-maximal effect; % is set by controls: 0 for no effect and ±100 for the full control effect; nearly all actives have a fitted effect of over 55% in size
#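 Chicken DT40 Tdp1-/- cells stably complemented with human TDP1 were seeded at 400 cells/well in medium containing 20 nM camptothecin, exposed to pin-transferred compounds, and grown at 37 °C for at least 48 hr. Viability was read as ATP luminescence.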
# TDP1 cell noCPT = qHTS for Inhibitors of human tyrosyl-DNA phosphodiesterase 1 (TDP1): qHTS in cells in absence of CPT. Potency, µM (series often up to 46.2 µM), inactives show at the highest dose activity change, negative = growth inhibition, usual class: inhibitors. hit rate 15% among 420,000. DT40 Tdp1-/- hTDP1 cells, no CPT, ATP luminescence, 48 h; note: potency is the fitted concentration of half-maximal effect; % is set by controls: 0 for no effect and ±100 for the full control effect; nearly all actives have a fitted effect of over 55% in size
#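 DT40 Tdp1-/-;hTDP1 cells, no CPT (DMSO vehicle only), 400 cells/well; compounds pin-transferred; ≥48 hr, 37 °C; CellTiter-Glo 30 min RT dark, luminescence read.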
# The depositor's hits bear a star; ? = inconclusive; nt = not tested or not shown; ! = a repeat was not active; [ ] = dose if it differs, or a comment. Rows were chosen to be rich in hits. Some 21% of all compounds tested hit in one or more screens of this group. Unless noted, calls come from the whole dose curve; as a rule, active = well fitted inhibition curve with a large enough effect; inconclusive = small, poorly fitted or top-dose-only effect; inactive = flat fitted curve, though single readings scatter.
SMILES,DRD3 agonist,D3 antag,IL-1B inflam inh,ClpP mod,TDP1 cell CPT,TDP1 cell noCPT
Cc1c(CCO)sc[n+]1CCc1ccccc1,nt,nt,nt,-1%,?,7%
CCC1=C(c2ccc(C)cc2)S(=O)(=O)N=C1N1CCC(C(=O)NCCc2ccc(Cl)cc2)CC1,-14,nt,nt,3%,13µM*,10µM*
Fc1ccc2[nH]c3c(N4CCN(c5ccccc5)CC4)ncnc3c2c1,5,-13,-55*,7%,5.2µM*,4.6µM*
O=C(c1ccccc1)N1N=C(c2ccc(F)cc2)CC1(O)C(F)(F)F (stereo not drawn),0,11,-4,0%,-17%,?
CC(C)C(=O)N(Cc1ccccc1)c1ccccn1,0,8,?,0%,-16%,-11%
CC(C)CCn1c(-c2nonc2N)nc2ccccc21,1,-51*,14,-8%,13µM*,?
O=C(CN1CCOCC1)Nc1ccc(Br)cc1,-9,-7,6,0%,5%,-12%
Clc1ccccc1Cn1nnc2c(N3CCCC3)ncnc21,3,23,-6,0%,?,?
CCOc1ccc(N(C)S(=O)(=O)c2ccc(-c3cc(C)no3)s2)cc1,-5,12,45,0%,3.7µM*,4.1µM*
COc1ccc(/C=N\NC(=O)c2ccccc2F)cc1COc1ccc(F)cc1F,-10,2,66,-13%,2.6µM*,2.6µM*
COc1ccc(-n2nnc(-c3nsc(NC(=O)c4cccc(C)c4)n3)c2C)cc1OC,4,nt,nt,-2%,?,?
CC(=O)Nc1ccc(S(=O)(=O)NCCSCc2cccc(Cl)c2)cc1,4,2,-16,1%,?,?
CCOc1ccc(Cn2c(CNS(=O)(=O)c3ccc([N+](=O)[O-])cc3)nc3cccnc32)cc1,9,nt,nt,0%,-15%,-19%
CC(C)(C)NC(=O)NC(=O)CN1c2cccc3cccc(c23)S1(=O)=O,2,34,54,nt,-7%,-15%
Cc1ccc(Cl)cc1NC(=O)c1sc2nc(-c3ccccc3)cn2c1C,-12,nt,nt,0%,21µM*,15µM*
COc1cccc(C(=O)N(Cc2cc3ccc(C)cc3nc2N(C)C)C2CC2)c1OC,nt,nt,nt,nt,-26%[9.04 µM],-97%
CCc1n[nH]c(=S)n1/N=C/c1cc(OC)cc([N+](=O)[O-])c1O,-27,-94*,-10,nt,9%,-23%
CCOc1cccc(OCCOc2ccccc2[N+](=O)[O-])c1,-6,-22,-8,-3%,-18%,?
CCC(C)n1c(SCc2ccc(F)cc2Cl)nc2ccsc2c1=O (stereo not drawn),-12,nt,nt,1%,18µM*,21µM*
COc1ccc(Nc2nc(-c3ccccc3)nc3ccccc23)cc1S(=O)(=O)N1CCOCC1,-8,58,-74*,4%,15µM*,8.2µM*
CC1Sc2ccc(S(=O)(=O)N3CCC(C(=O)NCc4ccc(Cl)cc4)CC3)cc2NC1=O (stereo not drawn),-8,3,-20,1%,16µM*,15µM*
O=C(COC(=O)c1ccc(Cl)nc1)Nc1cccnc1Cl,5,2,-9,-1%,10%,0%
CC(=O)Nc1ccc2nc(SCCOc3ccc(C)cc3)sc2c1,-10,nt,nt,-1%,-19%,?
CCN(CC)C(=O)[C@H]1C[C@H](CC(=O)NCCc2ccccn2)C(=O)N2CCc3c([nH]c4ccc(Cl)cc34)[C@]12C,2,-27,-19,0%,?,21µM*
O=C(/C=C/c1ccccc1Cl)c1ccc[nH]1,-3,0,?,-2%,?,?
SMILES,DRD3 agonist,D3 antag,IL-1B inflam inh,ClpP mod,TDP1 cell CPT,TDP1 cell noCPT
Cc1ccc(C)c(OCCCN2CCc3ccccc3C2)c1,-12,-89*,7,nt,12µM*,?
O=C(Nc1ccc(S(=O)(=O)Nc2ccnn2-c2ccccc2)cc1)C(F)(F)F,3,52,27,nt,-12%,-14%
CCN1C(=O)CC(c2ccccc2)N(C2CCCC2)c2nc(Nc3ccc(C(=O)NC4CCN(C)CC4)cc3OC)ncc21 (stereo not drawn),2,3,-77*,-19%,?,?
O=C(NCCS(=O)(=O)N1CCN(c2ccccc2F)CC1)c1ccc2c(c1)OCO2,1,-7,-4,-10%,-28%,-23%
C#CCn1c(=NC(=O)CN2C(=O)CCC2=O)sc2cccc(C)c21,-9,-25,1,-1%,-18%,?
C(=C\c1ccc2ccccc2n1)/c1cccnc1,nt,nt,nt,?,22µM*,16µM*
CCOC(=O)c1[nH]c(C)c(CCC(=O)Nc2c(C)cc(C)cc2C)c1C,-10,nt,nt,?,?,21µM*
Cc1cc(C)n2c(Nc3ccc4c(c3)OCCO4)c(C3CC3)nc2n1,21,209,70,-2%,?,18µM*
COc1ccc(NC(=O)c2oc3ccccc3c2NC(=O)C2CC2)cc1,-20,-4,?,603%,?,?
CCN(CC)CCOc1ccc(/C(=C(/Cl)c2ccccc2)c2ccccc2)cc1,nt,-66*!,?,-12%,23µM*,23µM*
CCN(C(=O)NCc1noc2ccccc12)c1cc(C)ccc1C,3,nt,nt,-1%,?,?
COc1ccc(NC(=O)c2oc3ccccc3c2NC(=O)c2cc3ccccc3o2)cc1,-6,nt,nt,-9%,?,4.1µM*
COc1cccc(/C=C/c2nc(C#N)c(N(C)Cc3ccccc3)o2)c1,-13,nt,nt,4%,?,23µM*
Cc1ccc(S(=O)(=O)N2CCOCC2)cc1C(=O)N1CCN(c2ncccn2)CC1,6,0,-9,?,7%,5%
COc1ccc(N2CCN(c3ncnc4c3[nH]c3ccccc34)CC2)cc1,11,61,-30,0%,3.7µM*,2.3µM*
O=C1[C@H]2CCC=C[C@H]2[C@H](c2ccccc2Br)N1Cc1ccccc1,-51,-21,-9,0%,?,?
